Here are results for 20 compounds from the supplement of paper PMC13380429.

In the test the test system is Vero E6 infected with SARS-CoV-2. Put plainly: inhibition of SARS-CoV-2 cytopathic effect; higher = more antiviral protection, active = above 15. Particulars: 48 h. Background: Damage to the host cells serves as the signal in cytopathic effect assays.

Unmarked numbers belong to inactive results.

In the case of `CC(=O)Oc1ccccc1C(=O)Oc1ccccc1C(=O)O` [acetylsalicylsalicylic-acid], the “inhibition of SARS-CoV-2 cytopathic effect” value (shortened to “inhibition”) was -1.51% (1 nM); 0.51% (8.33 nM); 2.44% (100 nM); -0.27% (833.33 nM); 1.17% (10000 nM).

For the compound `c1cc2c(c(N3CCNCC3)c1)OCCO2` [eltoprazine], the “inhibition” value is 3.51% (1 nM); 2.36% (8.33 nM); 2.47% (100 nM); -1.11% (833.33 nM); -4.55% (10000 nM).

Regarding `OC1(c2ccc(Cl)c(C(F)(F)F)c2)CCN(CCCC(c2ccc(F)cc2)c2ccc(F)cc2)CC1` [penfluridol], the “inhibition” value is -1.2% (1 nM); 2.8% (8.33 nM); 1.5% (100 nM); -2.41% (833.33 nM); 33.9% (active) (10000 nM).

Turning to `CC(C)c1ccccc1S(=O)(=O)c1cc(N)c2ncccc2c1[N+](=O)[O-]`, the “inhibition” value reads like this: (1 nM) 1.33%; (8.33 nM) 1.24%; (100 nM) 0.12%; (833.33 nM) 5.82%; (10000 nM) 9.31%.

Take `CCC(=O)NCC[C@@H]1CCc2ccc3c(c21)CCO3` [ramelteon]: the “inhibition” value was 0.77% (1 nM); -0.74% (8.33 nM); -1.05% (100 nM); 0.28% (833.33 nM); -10.8% (10000 nM).

For `N#Cc1ccc(-c2csc(NN=C3CCCC3)n2)cc1` [remodelin], the “inhibition” value is, setting by setting: (1 nM) 0.9%; (8.33 nM) 1%; (100 nM) 1.18%; (833.33 nM) 0.48%; (10000 nM) 0.34%.

Take `CC(=O)NNC(=O)N1Cc2ccccc2Oc2ccc(Cl)cc21`: the “inhibition” value was -0.04% (1 nM); 1.22% (8.33 nM); -0.93% (100 nM); -0.99% (833.33 nM); -2.14% (10000 nM).

For the compound `CC(C)(C)Nc1nc(Nc2ccc(C(N)=O)cc2)cc(N)c1C#N`, the “inhibition” value reads like this: (1 nM) -1.51%; (8.33 nM) -2.29%; (100 nM) -0.39%; (833.33 nM) -2.89%; (10000 nM) -1.36%.

Take `CCC1(CC)C(=O)C=CNC1=O` [pyrithyldione]: the “inhibition” value (1 nM) was 1.54%; the “inhibition” value (8.33 nM) is 0.58%; the “inhibition” value (100 nM) was -3.23%; the “inhibition” value (833.33 nM) was -6.45%; the “inhibition” value (10000 nM) was -4.46%.

With `CCOC(=O)c1c(C)[nH]c2ccc3c(c12)CN1CCc2cc(OC)ccc2C1O3` (stereo not given), the “inhibition” value is 3.34% (1 nM); 2.9% (8.33 nM); 2.29% (100 nM); 3.53% (833.33 nM); 24.1% (active) (10000 nM).

Take `O=C(O)COc1ccc(/C=C2\SC(=O)NC2=O)cc1`: the “inhibition” value is 0.12% (1 nM); 0.67% (8.33 nM); 5.3% (100 nM); 4.16% (833.33 nM); -0.64% (10000 nM).

Take `COc1cccc(N(C)C(=S)Oc2ccc3c(c2)CCCC3)n1` [liranaftate]: the “inhibition” value by setting is: (1 nM) -2.95%; (8.33 nM) 1.62%; (100 nM) 0.18%; (833.33 nM) -0.32%; (10000 nM) 1.9%.

On to `NS(=O)(=O)c1cc(C(=O)O)c(NCc2ccco2)cc1Cl` [furosemide], for which the “inhibition” value was -1.05% (1 nM); 1.27% (8.33 nM); -1.4% (100 nM); 0.41% (833.33 nM); 2.18% (10000 nM).

For the compound `CCNCc1cc(C(C)(C)C)c(O)c(C(C)(C)C)c1`, the “inhibition” value was 1.75% (1 nM); -0.5% (8.33 nM); 1.78% (100 nM); 0.46% (833.33 nM); 1.14% (10000 nM).

For `CCCC[C@H](NC(C)=O)C(=O)N[C@H]1CC(=O)NCCCC[C@@H](C(=O)O)NC(=O)[C@H](Cc2c[nH]c3ccccc23)NC(=O)[C@H](CCCNC(=N)N)NC(=O)[C@@H](Cc2ccccc2)NC(=O)[C@H](Cc2c[nH]cn2)NC1=O` [bremelanotide], the “inhibition” value reads like this: (1 nM) 1.27%; (8.33 nM) -1.82%; (100 nM) -0.14%; (833.33 nM) -2.33%; (10000 nM) 0.21%.

With `COc1cc(C)[nH]c(=O)c1CNC(=O)c1c(C)n([C@H](C)C2CCOCC2)c2ccccc12`, the “inhibition” value was -1.12% (1 nM); -1.57% (8.33 nM); 0.4% (100 nM); -4.34% (833.33 nM); -4.06% (10000 nM).

In the case of `CC(C)N(CCC(C(N)=O)(c1ccccc1)c1ccccn1)C(C)C` (stereo not given) [disopyramide], the “inhibition” value reads like this: (1 nM) -2.08%; (8.33 nM) -2.32%; (100 nM) -1.92%; (833.33 nM) -0.48%; (10000 nM) -5.17%.

Consider `CC1(C)CC(=O)c2c(C(F)(F)F)nn(-c3ccc(C(N)=O)c(N[C@H]4CC[C@H](OC(=O)CN)CC4)c3)c2C1`, for which the “inhibition” value (1 nM) was -1.61%; the “inhibition” value (8.33 nM) was 1.43%; the “inhibition” value (100 nM) was 2.1%; the “inhibition” value (833.33 nM) is -2.15%; the “inhibition” value (10000 nM) is -0.73%.

For `COc1ccc(-c2c(C)c(C(=O)NN3CCCCC3)nn2-c2ccc(Cl)cc2Cl)cc1`, the “inhibition” value reads like this: (1 nM) -1.3%; (8.33 nM) -1.23%; (100 nM) -5.55%; (833.33 nM) -3.38%; (10000 nM) -1.1%.

In the case of `Cc1cc(C(=O)NOCCO)c(Nc2ccc(I)cc2F)n(C)c1=O`, the “inhibition” value is, setting by setting: (1 nM) -2.17%; (8.33 nM) -8.75%; (100 nM) -12%; (833.33 nM) -15.5%; (10000 nM) -16.9%.
